Laboratory results as given in publication PMC6925144, “A prospective compound screening contest identified broader inhibitors for Sirtuin 1” (Scientific Reports, 2019).

Each compound was assayed against NAD-dependent deacetylase Sirtuin 1 (human, UniProt Q96EB6) (assay: primary screen, percent inhibition; higher = more effect of the substance). Settings: 10 µM.
Parameters: mean of n = 4
Description: Note that the inhibitory assay was conducted with NAD+.

Sequence of NAD-dependent deacetylase Sirtuin 1 (Q96EB6 2-747 limits assumed): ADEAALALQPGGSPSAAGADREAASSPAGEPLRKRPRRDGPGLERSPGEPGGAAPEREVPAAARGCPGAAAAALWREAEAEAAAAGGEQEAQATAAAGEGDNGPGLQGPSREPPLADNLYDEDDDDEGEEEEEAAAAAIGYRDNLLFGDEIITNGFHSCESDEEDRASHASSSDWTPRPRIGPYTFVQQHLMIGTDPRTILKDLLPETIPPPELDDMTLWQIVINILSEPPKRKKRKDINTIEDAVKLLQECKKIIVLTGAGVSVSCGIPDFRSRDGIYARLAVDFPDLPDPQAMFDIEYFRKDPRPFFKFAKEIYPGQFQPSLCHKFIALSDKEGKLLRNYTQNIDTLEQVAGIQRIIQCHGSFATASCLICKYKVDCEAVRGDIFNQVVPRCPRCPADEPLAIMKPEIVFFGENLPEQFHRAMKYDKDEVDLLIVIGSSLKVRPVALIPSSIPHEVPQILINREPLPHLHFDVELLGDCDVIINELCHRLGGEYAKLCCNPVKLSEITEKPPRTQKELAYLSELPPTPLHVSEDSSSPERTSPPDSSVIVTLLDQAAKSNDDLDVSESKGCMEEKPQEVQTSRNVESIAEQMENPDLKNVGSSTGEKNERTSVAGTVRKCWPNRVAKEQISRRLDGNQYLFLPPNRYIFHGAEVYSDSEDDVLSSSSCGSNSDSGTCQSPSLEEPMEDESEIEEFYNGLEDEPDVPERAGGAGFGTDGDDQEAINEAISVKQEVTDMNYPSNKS

Q: How did the “TSA(without NAD+) / Inhibitory assay (Promega kit) / Mean (%)” value (“TSA(without NAD+) / Inhibitory assay … (%)” below) turn out when `Cc1sc2nc(-c3cccs3)nc(N3CCC(C(N)=O)CC3)c2c1C` was run?
A: -0.574%

Q: Which “TSA(without NAD+) / Inhibitory assay … (%)” value does the source give for `CCOc1cc(/C=N/NC(=O)c2cc3c(s2)CCCC3)ccc1OCC(=O)Nc1cccc(C(F)(F)F)c1` here?
A: -2.14%

Q: How did the “TSA(with NAD+) / Inhibitory assay (Promega kit) / Mean (%)” value (“TSA(with NAD+) / Inhibitory assay … (%)” below) turn out when `COc1ccc(N(C)S(=O)(=O)c2cccc(C(=O)Nc3ccc(Cl)cc3)c2)cc1` was run?
A: 17.6%

Q: `O=C1NC(=O)c2ccccc2/C1=C\NNC(=O)C12CC3CC(CC(C3)C1)C2` was tested. Which “TSA(with NAD+) / Inhibitory assay … (%)” value did it give?
A: 27.6%

Q: For `COc1ccc(N(C)S(=O)(=O)c2cccc(C(=O)Nc3ccc(-n4cnnn4)cc3)c2)cc1`, which “TSA(without NAD+) / Inhibitory assay … (%)” value is on record?
A: 26.1%

Q: `Oc1cccc2c1Cc1c-2nc2ccc(Cl)cc2c1-c1ccccc1Cl` was tested. Which “TSA(with NAD+) / Inhibitory assay … (%)” value did it give?
A: 24.3%

Q: How did the “TSA(without NAD+) / Inhibitory assay … (%)” value turn out when `Cc1ccc(C(=O)Nc2nc3ccc(NS(=O)(=O)c4ccc5c(c4)CCC(=O)N5)cc3s2)s1` was run?
A: 31.3%

Q: `Cc1cc(F)ccc1N1CCCC(Nc2ccc3nnnn3n2)C1` (centres unmarked) was tested. Which “TSA(without NAD+) / Inhibitory assay … (%)” value did it give?
A: 6.7%
